In PubChem BioAssay (Tox21):
Records with an inconclusive call do not appear. Activity calls are given as the source filed them. Unless noted, calls come from the whole dose curve; as a rule, active = well fitted curve in the direction sought with a large enough effect in the repeat runs; inconclusive = weak or mixed curves; inactive = no such curve, though single readings can be large; an effect the other way counts as inactive or inconclusive. Where a SMILES comes first, the peptide text is derived from it. [ ]: non-standard residue; d: D form. pGlu = O=C1CC[C@@H](C(=O)O)N1

Columns and labels:
[1] = target: Progesterone receptor (Homo sapiens) (UniProt P06401); experiment: qHTS assay to identify small molecule antagonists of the progesterone receptor (PR) signaling pathway (AID 1346795; active = well fitted inhibition curve with a large enough effect in the signal ratio in the repeat runs, not every such curve was filed as active; the % refers to the signal ratio)
Progesterone receptor (Homo sapiens), sequence (P06401 whole entry, looked up): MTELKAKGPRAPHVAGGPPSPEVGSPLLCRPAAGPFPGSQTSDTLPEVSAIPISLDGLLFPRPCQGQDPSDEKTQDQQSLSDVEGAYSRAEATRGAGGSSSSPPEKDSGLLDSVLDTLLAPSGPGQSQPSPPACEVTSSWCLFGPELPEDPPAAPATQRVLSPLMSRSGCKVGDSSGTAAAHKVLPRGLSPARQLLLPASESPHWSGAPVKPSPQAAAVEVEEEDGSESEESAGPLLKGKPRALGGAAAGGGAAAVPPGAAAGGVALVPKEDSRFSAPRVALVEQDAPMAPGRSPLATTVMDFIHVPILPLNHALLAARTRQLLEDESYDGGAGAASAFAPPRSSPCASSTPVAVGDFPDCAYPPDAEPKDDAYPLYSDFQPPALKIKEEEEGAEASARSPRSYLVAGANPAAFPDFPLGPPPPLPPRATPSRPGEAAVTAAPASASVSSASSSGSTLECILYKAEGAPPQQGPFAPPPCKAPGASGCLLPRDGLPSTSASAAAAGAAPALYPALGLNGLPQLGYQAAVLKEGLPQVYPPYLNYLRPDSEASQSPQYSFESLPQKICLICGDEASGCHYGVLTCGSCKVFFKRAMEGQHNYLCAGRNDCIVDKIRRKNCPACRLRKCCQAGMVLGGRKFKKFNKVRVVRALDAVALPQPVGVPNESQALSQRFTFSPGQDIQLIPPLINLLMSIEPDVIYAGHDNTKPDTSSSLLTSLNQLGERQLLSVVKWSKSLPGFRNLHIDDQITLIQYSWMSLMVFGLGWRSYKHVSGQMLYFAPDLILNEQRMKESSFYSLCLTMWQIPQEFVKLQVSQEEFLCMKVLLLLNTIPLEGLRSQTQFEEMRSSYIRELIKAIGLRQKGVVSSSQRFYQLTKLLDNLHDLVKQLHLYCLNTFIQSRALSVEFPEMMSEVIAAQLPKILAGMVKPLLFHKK
Outline: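 Antagonist mode with agonist R5020 at 1 nM final and 16 hr incubation at 37C. Reporter was beta-lactamase driven by UAS in HEK293T (PR-UAS-bla), 2% charcoal-stripped serum; signal from LiveBLAzer FRET substrate, 2 hr at room temperature.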

[2] = qHTS assay to identify small molecule antagonists of the progesterone receptor (PR) signaling pathway - cell viability counter screen (AID 1346798); note: series mostly up to about 92 µM; nearly all actives have a fitted effect of over 50% in size
Outline: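 Cytotoxicity read as CellTiter-Glo luminescence (30 min, room temperature) in the same wells as the beta-lactamase readout. HEK293T PR-UAS-bla cells in charcoal-stripped 2% FBS received compound and R5020, then 16 h at 37C, 5% CO2.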

[3] = qHTS assay to identify small molecule agonists of the progesterone receptor (PR) signaling pathway - cell viability counter screen (AID 1346799; calls by dose curve; note: nearly all actives have a fitted effect of over 45% in size)
Outline: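 Cytotoxicity measured by CellTiter-Glo luminescence (30 min, RT) in the same wells as the PR beta-lactamase agonist read. Those HEK293T cells had 16 h compound treatment at 37 C in 2% charcoal-stripped FBS medium.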

[4] = qHTS assay to identify small molecule antagonists of the TGF-beta/Smad signaling pathway - cell viability counter screen (AID 1346824); note: nearly all actives have a fitted effect of over 50% in size
Outline: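 SBE-bla HEK 293T cells, incubated overnight, then compound plus 0.25 ng/mL TGF-beta1 (stock added) for 5 hr at 37 C. Viability was read in the same wells by CellTiter-Glo luminescence after 30 min at room temperature.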

[5] = qHTS assay to identify small molecule agonists of the TGF-beta/Smad signaling pathway - cell viability counter screen (AID 1346829); note: top concentration of the series differs between compounds; nearly all actives have a fitted effect of over 45% in size
Outline: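 SBE-bla HEK 293T cells plated overnight, compound exposure 5 hr at 37 C. Viability read in the same wells by CellTiter-Glo luminescence after 30 min at room temperature, following the beta-lactamase read.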

[6] = qHTS assay to identify small molecule agonists of the TGF-beta/Smad signaling pathway (AID 1346859; active = well fitted activation curve with a large enough effect in the signal ratio in the repeat runs, not every such curve was filed as active; the % refers to the signal ratio; note: series mostly up to about 77 µM)
Outline: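 Fluorescence (ex 405 nm; em 460 and 530 nm) was read 2 h after LiveBLAzer FRET substrate at RT. The preceding compound treatment of overnight-plated SBE-bla HEK293T cells lasted 5 h at 37 C.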

[7] = Human pregnane X receptor (PXR) small molecule agonists, qHTS cell viability counter screen (AID 1346977); note: nearly all actives have a fitted effect of over 50% in size
Outline: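 Same-well viability read: CellTiter-Fluor added after 23 hr compound exposure, fluorescence measured 1 hr later. Cells were PXR-Luc HepG2 seeded at 2,000/well in 5% charcoal-stripped FBS medium, rested 5 hr before dosing at 37 C.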

[8] = target: Thyrotropin-releasing hormone receptor (Homo sapiens) (UniProt P34981); experiment: qHTS assay to identify small molecule antagonists of the thyrotropin-releasing hormone receptor (TRHR) signaling pathway (AID 1346877; active = well fitted inhibition curve with a large enough effect in the repeat runs, not every such curve was filed as active; note: series mostly up to about 51 µM)
Thyrotropin-releasing hormone receptor (Homo sapiens), sequence (P34981 whole entry, looked up): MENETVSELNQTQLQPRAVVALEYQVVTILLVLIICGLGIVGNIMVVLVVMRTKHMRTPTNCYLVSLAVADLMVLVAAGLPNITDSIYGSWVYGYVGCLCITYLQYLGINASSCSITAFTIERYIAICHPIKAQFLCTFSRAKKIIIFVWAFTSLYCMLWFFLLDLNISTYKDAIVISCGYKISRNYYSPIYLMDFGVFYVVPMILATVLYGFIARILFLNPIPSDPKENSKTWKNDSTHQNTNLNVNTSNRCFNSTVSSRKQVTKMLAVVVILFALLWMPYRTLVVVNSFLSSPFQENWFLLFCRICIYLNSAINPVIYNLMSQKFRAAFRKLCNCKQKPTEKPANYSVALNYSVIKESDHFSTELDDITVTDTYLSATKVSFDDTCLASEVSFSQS
Outline: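 Antagonist mode: after a 5 min room-temperature compound exposure, cells were stimulated with 1 nM (final) TRH. Dye-loaded TRHR-HEK293 cells were used, and calcium-dependent fluorescence was followed for 3 min, with 15-point titrations run in triplicate.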

[9] = target: Thyrotropin-releasing hormone receptor (Homo sapiens) (UniProt P34981); experiment: qHTS assay to identify small molecule agonists of the thyrotropin-releasing hormone receptor (TRHR) signaling pathway (AID 1346891; calls by dose curve; note: series mostly up to about 58 µM)
Outline: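 Agonist-mode intracellular calcium readout: kinetic fluorescence over 3 min at 1 s intervals after compound addition to TRHR-HEK293 cells (18 h seeded, 2 h dye-loaded at 37 C). Fifteen concentrations, triplicates.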

[10] = Caspase-3/7 induction in HepG2 cells by small molecules, qHTS assay (AID 1346978); note: nearly all actives have a fitted effect of over 15% in size
Outline: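 Wild-type HepG2 cells, 2,000/well, settled 5 hr at 37 C and 5% CO2, then compound-treated for 17 hr; caspase-3/7 activity read by luminescent Caspase-Glo 3/7 after 30 min at room temperature.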
% is set by controls: 0 for no effect and ±100 for the full control effect.

CC(C)NNC(=O)c1ccncc1
inactive: Potency [1] | Potency [2] | Potency [3] | outcome [4] | outcome [5] | outcome [6] | Potency [7]

CCN[C@H]1C[C@H](C)S(=O)(=O)c2sc(S(N)(=O)=O)cc21
inactive: Potency [1] | Potency [2] | Potency [3] | outcome [4] | outcome [5] | outcome [6] | outcome [8] | Potency [9] | Potency [7] | outcome [10]

CC(C)C1CCC(O)CC1 (stereo not drawn)
inactive: Potency [1] | Potency [2] | Potency [3] | outcome [4] | outcome [5] | outcome [6] | outcome [8] | Potency [9] | outcome [10]

OCCc1ccccn1
inactive: Potency [1] | Potency [2] | Potency [3] | outcome [4] | outcome [5] | outcome [6] | outcome [8] | Potency [9] | outcome [10]

Cc1ccnc(NS(=O)(=O)c2ccc(N)cc2)n1
inactive: Potency [1] | Potency [2] | Potency [3] | outcome [4] | outcome [5] | outcome [6] | Potency [7] | outcome [10]

CCOC(=O)C1=NOC(c2ccccc2)(c2ccccc2)C1
inactive: Potency [1] | Potency [2] | Potency [3] | outcome [4] | outcome [5] | outcome [6] | outcome [8] | Potency [9] | outcome [10]

CCCCc1nc(Cl)c(CO)n1Cc1ccc(-c2ccccc2-c2nn[nH]n2)cc1
inactive: Potency [1] | Potency [2] | Potency [3] | outcome [4] | outcome [5] | outcome [6] | Potency [7] | outcome [10]

O=C(O)CNC(=O)c1ccc(CO)o1
inactive: Potency [1] | Potency [2] | Potency [3] | outcome [4] | outcome [5] | outcome [6] | outcome [8] | Potency [9] | outcome [10]

CCN(CC#N)c1cccc(C)c1
inactive: Potency [1] | Potency [2] | Potency [3] | outcome [4] | outcome [5] | outcome [6] | Potency [7] | outcome [10]

CC1=NS(=O)(=O)c2cc(Cl)ccc2N1
inactive: Potency [1] | Potency [2] | Potency [3] | outcome [4] | outcome [5] | outcome [6] | Potency [7] | outcome [10]

CC(C)=CCC/C(C)=C/C#N
inactive: Potency [1] | Potency [2] | Potency [3] | outcome [4] | outcome [5] | outcome [6] | outcome [8] | Potency [9] | Potency [7] | outcome [10]

N[C@H](C(=O)O)[C@@H](O)c1ccc(O)c(O)c1
inactive: Potency [1] | Potency [2] | Potency [3] | outcome [4] | outcome [5] | outcome [6] | outcome [8] | Potency [9] | Potency [7] | outcome [10]

C=C[Si](OC(C)=O)(OC(C)=O)OC(C)=O
inactive: Potency [1] | Potency [2] | Potency [3] | outcome [4] | outcome [5] | outcome [6] | outcome [8] | Potency [9] | outcome [10]

CC(CO)(CO)[N+](=O)[O-]
inactive: Potency [1] | Potency [2] | Potency [3] | outcome [4] | outcome [5] | outcome [6] | outcome [8] | Potency [9] | outcome [10]

O=S(=O)(O)c1cc(O)c(O)c(S(=O)(=O)O)c1
inactive: Potency [1] | Potency [2] | Potency [3] | outcome [4] | outcome [5] | outcome [6] | outcome [8] | Potency [9] | outcome [10]

c1ccc(CCc2ccccc2)cc1
inactive: Potency [1] | Potency [2] | Potency [3] | outcome [4] | outcome [5] | outcome [6] | outcome [8] | Potency [9] | outcome [10]

CC/C=C\CCOC(C)OCC (stereo not drawn)
inactive: Potency [1] | Potency [2] | Potency [3] | outcome [4] | outcome [5] | outcome [6] | outcome [8] | Potency [9] | Potency [7] | outcome [10]

CN1C(C)(C)CC(O)CC1(C)C
inactive: Potency [1] | Potency [2] | Potency [3] | outcome [4] | outcome [5] | outcome [6] | Potency [7]

CCCC[N+](C)(CCCC)CCCC
inactive: Potency [1] | Potency [2] | Potency [3] | outcome [4] | outcome [5] | outcome [6] | Potency [7]

CCCCCCCCCCCCCCCCCCO
inactive: Potency [1] | Potency [2] | Potency [3] | outcome [4] | outcome [5] | outcome [6] | outcome [8] | Potency [9] | outcome [10]

CC[N+](CC)(CC(=O)Nc1c(C)cccc1C)Cc1ccccc1 (tested in a mixture with another compound)
inactive: Potency [1] | Potency [2] | Potency [3] | outcome [4] | outcome [5] | outcome [6] | Potency [7] | outcome [10]

CCNC(=O)[C@@H]1CCCN1C(=O)[C@H](CCCN=C(N)N)NC(=O)[C@H](CC(C)C)NC(=O)CNC(=O)[C@H](Cc1ccc(O)cc1)NC(=O)[C@H](CO)NC(=O)[C@H](Cc1c[nH]c2ccccc12)NC(=O)[C@H](Cc1cnc[nH]1)NC(=O)[C@@H]1CCC(=O)N1 ([pGlu]HWSYGLRP-NHEt)
inactive: Potency [1] | Potency [2] | Potency [3] | outcome [4] | outcome [5] | outcome [6] | Potency [7] | outcome [10]

Cc1cc(C)c(N=Nc2c(O)c(S(=O)(=O)O)cc3cc(S(=O)(=O)O)ccc23)cc1C
inactive: activity change, negative = inhibition [1] 2.15% [at 8.39 µM] | activity change, negative = cytotoxicity [2] 1.98% [at 8.39 µM] | activity change, negative = cytotoxicity [3] 0% [at 8.39 µM] | viability change, negative = cytotoxic [4] -0.1% [at 6.97 µM] | activity change, negative = cytotoxicity [5] -4.86% [at 6.97 µM] | activation [6] 0.0984% [at 6.97 µM] | activity change, negative = cytotoxicity [7] -25% [at 8.39 µM]

CC(C)(N)C#N
inactive: Potency [1] | Potency [2] | Potency [3] | outcome [4] | outcome [5] | outcome [6] | outcome [8] | Potency [9] | outcome [10]

NC(=O)N1c2ccccc2CC(=O)c2ccccc21
inactive: Potency [1] | Potency [2] | Potency [3] | outcome [4] | outcome [5] | outcome [6] | Potency [7] | outcome [10]

C[N+]12CCC(CC1)C(OC(=O)C(O)(c1ccccc1)c1ccccc1)C2 (stereo not drawn)
inactive: Potency [1] | Potency [2] | Potency [3] | outcome [4] | outcome [5] | outcome [6] | outcome [8] | Potency [9] | outcome [10]
